# Compounds without any hit were thinned out: in the full panel of roughly 83,000, 20% have a hit.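 Results are percent growth after 48 hours of single-concentration exposure. 100 means growth as in untreated cells, lower positive values show inhibition; negative values down to -100 show cell death.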 A number with no mark means an inactive call. The source made the active and inactive calls. How the source made its calls: active means growth percent below 10; inactive means the rest.
# How the values were obtained:
# Experiment in all cases: NCI-60 one-dose screen, 48 h (100 = growth as untreated, 0 = no growth, -100 = all killed)
# Conditions in all cases: 10 µM unless noted
# NCI-H23 lung = test system: NCI-H23 lung
# NCI-H226 lung = test system: NCI-H226 lung
# NCI-H322M lung = test system: NCI-H322M lung
# HOP-62 NSCLC = test system: HOP-62 NSCLC
# NCI-H460 lung = test system: NCI-H460 lung
# HOP-92 NSCLC = test system: HOP-92 NSCLC
# NCI-H522 lung = test system: NCI-H522 lung
# A549/ATCC NSCLC = test system: A549/ATCC NSCLC
# 786-0 renal = test system: 786-0 renal
# COLO 205 colon = test system: COLO 205 colon
# DU-145 prostate = test system: DU-145 prostate
# K-562 leukemia = test system: K-562 leukemia
# MALME-3M melanoma = test system: MALME-3M melanoma
# MDA-MB-231 breast = test system: MDA-MB-231 breast
# RXF 393 renal = test system: RXF 393 renal
# SF-268 CNS = test system: SF-268 CNS
# SF-295 CNS = test system: SF-295 CNS
# SF-539 CNS = test system: SF-539 CNS
# UACC-257 melanoma = test system: UACC-257 melanoma
# M14 melanoma = test system: M14 melanoma
Compound,growth (NCI-H23 lung),growth (NCI-H226 lung),growth (NCI-H322M lung),growth (HOP-62 NSCLC),growth (NCI-H460 lung),growth (HOP-92 NSCLC),growth (NCI-H522 lung),growth (A549/ATCC NSCLC),growth (786-0 renal),growth (COLO 205 colon),growth (DU-145 prostate),growth (K-562 leukemia),growth (MALME-3M melanoma),growth (MDA-MB-231 breast),growth (RXF 393 renal),growth (SF-268 CNS),growth (SF-295 CNS),growth (SF-539 CNS),growth (UACC-257 melanoma),growth (M14 melanoma)
Clc1ccc(CNc2c3ccccc3nc3ccccc23)cc1,53%,75.5%,54.1%,53%,16.4%,25.5%,66.5%,39.3%,35.3%,8.58% (active),54.8%,4.34% (active),39.6%,54.8%,29.7%,67.9%,59.6%,30.3%,76.1%,53.3%
Cn1cc(-c2nc(-c3c[nH]c4ccncc34)cs2)c2ccccc21,86%,87.6%,82.5%,60.4%,-37.7% (active),53.9%,66.8%,42.1%,77.3%,-67.3% (active),44%,-33.2% (active),54%,25.2%,70.8%,77.3%,65.5%,78.7%,91.2%,-71.5% (active)
Cc1ccc(NC(=S)NNC(=S)NNc2ccccc2)cc1C,99.9%,99.7%,85.5%,106%,96.3%,55.4%,86.3%,101%,114%,107%,77.9%,8.18% (active),102%,104%,96.3%,55.1%,109%,103%,98.6%,115%
NC(=O)CCC(C(=O)O)N1C(=O)c2ccc(O)cc2C1=O (stereo not given),118%,107%,112%,113%,109%,93.2%,102%,122%,111%,119%,118%,72.2%,157%,113%,115%,111%,91.7%,106%,107%,108%
O=C(Cn1c(-c2ccc([N+](=O)[O-])cc2)nc2ccccc21)NNC(=O)c1cccnc1,83.4%,60.3%,88.6%,95.2%,76.2%,38%,54.7%,91.1%,93%,92.6%,90.3%,63.4%,105%,92.4%,98.7%,89.2%,83.4%,88.9%,86.7%,91%
CCCCCCCCCCCCCCCC(N)c1ccccc1 (stereo not given),-24.4% (active),87.6%,92.9%,-33.9% (active),-66.8% (active),31.4%,63.5%,31.9%,1.55% (active),-57.8% (active),-62.9% (active),0.445% (active),79.5%,-71.9% (active),-89.4% (active),-38.9% (active),-49.5% (active),88.4%,82.6%,3.85% (active)
O=C(Nc1cccnc1Nc1ccc(F)cc1)c1cn(Cc2cccc(Oc3ccccc3)c2)nn1,74%,76.6%,78.9%,84.7%,80.4%,84.8%,64.7%,61%,79.2%,91.6%,84.5%,18.8%,60.9%,61.1%,74.2%,54.8%,67.7%,63.7%,87.4%,37.1%
O=C1c2ccc3c4ccc5c6c(ccc(c7ccc(c2c37)C(=O)N1CCC[P+](c1ccccc1)(c1ccccc1)c1ccccc1)c64)C(=O)N(CCC[P+](c1ccccc1)(c1ccccc1)c1ccccc1)C5=O,28.1%,105%,84.2%,60.3%,28%,77.3%,67.6%,43.8%,91.2%,15.5%,40.8%,16.4%,-27.8% (active),59.6%,95%,57.6%,42.5%,47.4%,21.5%,18.8%
C=CCn1c(SCC(=O)Nc2ccc(C(=O)/C=C/c3ccc(Cl)cc3)cc2)nnc1-c1cc(-c2ccc(S(N)(=O)=O)cc2)nc2ccccc12,99.3%,89.6%,99.7%,91.8%,103%,91.4%,98.3%,92.6%,83.1%,103%,104%,71.1%,93.3%,90%,80.2%,74.8%,97.5%,87%,99.8%,92.2%
Cc1cccc(Cl)c1NC(=O)c1ccc2nc(NC(=O)NCCN(C)C)sc2c1,103%,100%,101%,60.3%,107%,64.1%,77.5%,102%,87.7%,45.1%,104%,14.7%,70.7%,92.6%,47.5%,93.6%,86.7%,79.8%,86.1%,90.5%
C1=CN2CC(c3ccccc3)=NNC2c2ccccc21 (stereo not given),76.1%,63.3%,86.1%,72.4%,98%,76.7%,75.5%,95.1%,99.3%,113%,113%,48.6%,80.4%,63.4%,90%,106%,104%,92.6%,97.1%,94.1%
COc1cc2c(c(OC)c1OC)CCC(c1cccc(C(=O)Nc3cccc(Br)c3)c1)O2 (stereo not given),77.5%,69.9%,50.9%,96.8%,70.5%,6.24% (active),48.8%,64.5%,81%,88.3%,85.1%,52.1%,102%,17.6%,78.6%,67.1%,64.5%,99.4%,74.1%,73.9%
CCN(c1ccc(Cl)cc1)c1nc(-c2ccc([N+](=O)[O-])cc2)cs1,92%,91.9%,86.7%,99.6%,99.6%,83.6%,82.8%,97.6%,89%,113%,103%,88.9%,80.5%,90.6%,113%,110%,100%,99.6%,104%,99.7%
CCCCCC(=O)OCC(=O)O[C@@H]1C[C@]2(C(C)C)O[C@@]1(C)[C@@H]1CC[C@@H](C)[C@H]1[C@@H]2OC(=O)/C=C/c1ccccc1,91.3%,86%,84.6%,91.7%,93.3%,95.3%,55.9%,78.7%,54.4%,73.9%,73.4%,42.3%,49.8%,83.6%,-2.83% (active),54.4%,90.2%,92.3%,87.2%,69.1%
CCn1c(=S)[nH]c2c(=O)n(C)c(=O)n(C)c21,105%,105%,95%,109%,123%,89.8%,90.3%,96.3%,97.1%,116%,111%,105%,99.6%,115%,106%,114%,104%,95.3%,92%,95.5%
